Screening results as filed in PubChem.
NALP1 inh = NALP1 inflammasome inhibitors in reconstituted yeast, colorimetric, S. cerevisiae, triplicate retest; 0.61% of 280,000 active; S. cerevisiae NALP1/ASC/caspase-1 growth, X-gal OD620, 72 h; inhibition, % at 10 µM; in the data active = inhibition mostly above about 24%, no sharp cut-off; inactive = mostly below about 32%
PfHsp90 yeast 2 = growth inhibition of PfHsp90-expressing yeast, primary screen, antimalarial PfHsp90 inhibitor project, S. cerevisiae, BacTiter-Glo luminescence, single point, set 2; BacTiter-Glo ATP, 48 h; yeast lacking PDR1 and PDR3 efflux regulators; inhibition, % at 9.4 µM; 0.32% of 310,000 active; AID 504621, 2011;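 active = every replicate shows inhibition above about 80%, whatever the replicate mean, limit read from the data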;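 note: 0% = DMSO neutral controls and 100% = 20 µM radicicol positive controls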
NALP3 yeast inh = NALP3 inflammasome inhibitors in reconstituted yeast, primary screen, luminescence, uHTS; Yeast reconstituted NLRP3/ASC/caspase-1, beta-gal luminescence, 24 h; inhibition, % at 10 µM; 0.39% of 330,000 active;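 active = inhibition of 50% or more; inactive = inhibition below 50%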;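 note: plate controls were induced DMSO wells for no effect and uninduced yeast grown without galactose for full effect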
tim10-1 inh = growth inhibitors of tim10-1 mutant yeast, primary screen, luminescence, uHTS; S. cerevisiae tim10-1 ts strain growth, BacTiter-Glo, 24 h; inhibition, % at 20 µM; 2.2% of 330,000 active;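 active = inhibition of at least 40%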;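 note: mutant grown at 25 °C; 0% = DMSO wells with yeast and 100% = wells holding no yeast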
TIM10 inh = growth inhibitors of isogenic TIM10 control yeast, primary screen, counter-screen for tim10-1 yeast inhibitor project, luminescence, uHTS | S. cerevisiae TIM10 strain growth, BacTiter-Glo luminescence, 24 h | inhibition, % at 10 µM | 1.4% of 330,000 active | AID 463195, 2010;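 active = inhibition of 40% or more at the single tested concentration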;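 note: wild-type TIM10 isogenic control strain grown at permissive 25 °C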
tim23-1 inh = growth inhibitors of tim23-1 mutant yeast, primary screen, luminescence, uHTS. 1.3% of 330,000 active. inhibition, % at 20 µM. S. cerevisiae tim23-1 growth, BacTiter-Glo luminescence, 24 h;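 active = growth inhibition of the mutant yeast at or above 50%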;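 note: temperature-sensitive mutant grown at 25 °C; plate controls were DMSO-treated mutant yeast for no effect and medium wells lacking yeast for full effect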
An asterisk follows results filed as active. Shown are actives, neighbours in structure and some others; about 4.2% of the full set was active somewhere.

Screening O=C(/C=C/c1ccc([N+](=O)[O-])cc1)c1ccccc(=O)c1O returned PfHsp90 yeast 2 123.0*.
Screening COc1ccc(NC(=O)Cc2c(F)cccc2Cl)cc1 returned NALP1 inh 17.4, PfHsp90 yeast 2 15.9, NALP3 yeast inh 27.4, tim10-1 inh -21.5, TIM10 inh -1.2 and tim23-1 inh 10.6.
`CCOC(=O)NC(=O)/C(C#N)=N/Nc1ccc(F)cc1` gave NALP1 inh 37.7*, NALP3 yeast inh 3.8, tim10-1 inh 14.3, TIM10 inh 14.4 and tim23-1 inh 5.7.
`CCn1c(COc2ccc(Cl)cc2)nnc1SCC(=O)Nc1ccc2c(c1)OCCO2` gave NALP1 inh 38.1*, PfHsp90 yeast 2 -11.1, NALP3 yeast inh 4.2, tim10-1 inh 6.4, TIM10 inh -20.2 and tim23-1 inh -17.5.
Screening CCOC(=O)c1c(N)sc(C(=O)OC)c1C returned NALP1 inh 18.1, PfHsp90 yeast 2 -15.2, NALP3 yeast inh 19.5, tim10-1 inh 1.9, TIM10 inh -14.6 and tim23-1 inh 5.5.
COc1ccc(OCCCN(C)Cc2ccccc2)cc1 was read as NALP1 inh 37.6*, PfHsp90 yeast 2 -3.1, NALP3 yeast inh 21.4, tim10-1 inh -4.5, TIM10 inh 3.7 and tim23-1 inh -23.4.
`NS(=O)(=O)c1ccc(N=Nc2c(O)ccc3ccccc23)cc1` gave NALP1 inh -13.6, PfHsp90 yeast 2 -5.5, NALP3 yeast inh 15.3, tim10-1 inh 33.4, TIM10 inh 17.6 and tim23-1 inh 17.4.
O=C(/C=C/c1ccc(F)cc1)NC(=S)NNC(=O)c1cnccn1 was read as PfHsp90 yeast 2 107.9*, NALP3 yeast inh 28.0, tim10-1 inh 5.9, TIM10 inh -46.9 and tim23-1 inh 24.3.
Screening Clc1ccc(OCCOCCN2CCc3ccccc3C2)c(Cl)c1 returned NALP1 inh 55.7*, PfHsp90 yeast 2 12.1, NALP3 yeast inh 33.1, tim10-1 inh -20.6, TIM10 inh -11.8 and tim23-1 inh -17.6.
COc1ccc(CCC(C)N(C)Cc2ccccc2)cc1 (stereo not given) was read as NALP1 inh 29.7*, PfHsp90 yeast 2 -4.3, NALP3 yeast inh 19.4, tim10-1 inh -15.0, TIM10 inh 0.9 and tim23-1 inh -13.8.
`O=C(CNC1CCCC1)Nc1cc(Cl)ccc1[N+](=O)[O-]` gave NALP1 inh 44.8*, PfHsp90 yeast 2 5.6, NALP3 yeast inh -4.0, tim10-1 inh 0.5, TIM10 inh -16.7 and tim23-1 inh 1.5.
`COc1ccc(CC(=O)Nc2cccc(-c3ccc4nnc(C)n4n3)c2)cc1OC` gave NALP1 inh -11.4, PfHsp90 yeast 2 -70.3, NALP3 yeast inh -4.4, tim10-1 inh -2.3, TIM10 inh 11.5 and tim23-1 inh -3.4.
Screening COc1ccc(/C=C/C(=O)NC(=S)NNC(=O)c2cnccn2)cc1 returned PfHsp90 yeast 2 96.9*, NALP3 yeast inh 1.4, tim10-1 inh 1.8, TIM10 inh -16.7 and tim23-1 inh 43.0.
Screening CCOCCCNCc1ccc(OCc2ccccc2Cl)cc1 returned NALP1 inh 51.9*, PfHsp90 yeast 2 17.8, NALP3 yeast inh 32.0, tim10-1 inh -57.3, TIM10 inh -26.9 and tim23-1 inh -33.6.
For CCN(Cc1ccccc1)C(=O)c1cc2c(=O)oc3ccc(C)cc3c2s1 the results were NALP1 inh 42.3*, PfHsp90 yeast 2 -9.1, NALP3 yeast inh 24.5, tim10-1 inh 30.6, TIM10 inh 10.2 and tim23-1 inh 25.8.
`CC(=O)c1ccc(OCCOc2ccc([N+](=O)[O-])cc2)cc1` gave NALP1 inh 1.3, PfHsp90 yeast 2 9.5, NALP3 yeast inh 28.5, tim10-1 inh 18.0, TIM10 inh 4.9 and tim23-1 inh 38.2.
COC(=O)C(c1ccccc1)N(Cc1cccc(CN(C(C(=O)OC)c2ccccc2)S(C)(=O)=O)c1)S(C)(=O)=O (stereo not given) was read as NALP1 inh 10.2, PfHsp90 yeast 2 18.1, NALP3 yeast inh 15.1, tim10-1 inh 25.4, TIM10 inh 10.2 and tim23-1 inh 23.1.
`COc1ccc(S(=O)(=O)NC2CC3CCC2C3)cc1Cl` (stereo not given) gave NALP1 inh 4.5, PfHsp90 yeast 2 140.8*, NALP3 yeast inh 10.9, tim10-1 inh -56.5, TIM10 inh -44.2 and tim23-1 inh -10.7.
For COc1ccc(O)c(/C=N/c2nc3ccccc3n2C)c1 the results were NALP1 inh 33.1*, PfHsp90 yeast 2 5.3, NALP3 yeast inh 21.6, tim10-1 inh 2.6, TIM10 inh -6.1 and tim23-1 inh 16.9.
`O=C(Nc1ncccc1O)c1cccc(S(=O)(=O)N2CCc3ccccc32)c1` gave NALP1 inh 34.0*, PfHsp90 yeast 2 -8.7, NALP3 yeast inh 6.1, tim10-1 inh 33.1, TIM10 inh 24.2 and tim23-1 inh 31.5.
Screening CC(C)C(C(=O)Nc1ccc(S(=O)(=O)N2CCOCC2)cc1)N1C(=O)c2ccccc2C1=O (stereo not given) returned NALP1 inh 43.2*, PfHsp90 yeast 2 32.9, NALP3 yeast inh 2.3, tim10-1 inh 19.7, TIM10 inh 13.1 and tim23-1 inh 26.4.
COc1ccc(CCNC(=O)Cc2ccc(NS(=O)(=O)c3ccc(F)cc3)cc2)cc1OC was read as PfHsp90 yeast 2 -7.2, NALP3 yeast inh -0.8, tim10-1 inh -10.3, TIM10 inh -1.5 and tim23-1 inh -6.8.
Screening O=C(NCc1ccccc1Cl)c1ccc(CS(=O)Cc2ccc(Cl)cc2)o1 (stereo not given) returned NALP1 inh -7.6, PfHsp90 yeast 2 4.7, NALP3 yeast inh 20.5, tim10-1 inh 23.7, TIM10 inh -5.0 and tim23-1 inh 13.7.
For Fc1cc(F)c(C2SCCN2C(=S)Nc2cccc(C(F)(F)F)c2)c(F)c1 (stereo not given) the results were NALP1 inh 37.1*, PfHsp90 yeast 2 -17.5, NALP3 yeast inh -0.9, tim10-1 inh 6.1, TIM10 inh -167.2 and tim23-1 inh -67.4.
COC(=O)C1CC23C=CCN4CCC5(c6ccccc6NC15C2C)C43 (stereo not given) was read as NALP1 inh 37.1*, PfHsp90 yeast 2 0.5, NALP3 yeast inh 8.4, tim10-1 inh 39.8, TIM10 inh 9.8 and tim23-1 inh 28.9.
COc1cc2c(cc1OC)C(=O)N1[C@H]3c4ccccc4OC[C@@H]3[C@H](c3ccccc3)[C@]1(C)C(=O)N2 was read as PfHsp90 yeast 2 86.3*, NALP3 yeast inh 13.9, tim10-1 inh 32.1, TIM10 inh 25.0 and tim23-1 inh 36.9.
Screening COc1ccc(-c2onc(C)c2-c2cnn(-c3ccccc3)c2)c(O)c1C returned NALP1 inh -2.3, PfHsp90 yeast 2 -16.7, NALP3 yeast inh 8.1, tim10-1 inh 19.3, TIM10 inh 24.2 and tim23-1 inh 37.9.
